Laboratory results taken from PubChem BioAssay (Tox21).
Records with an inconclusive call do not appear. Where a call stands in place of a potency, no number is given. Values without a mark were called inactive. Calls of active or inactive are those of the source. The call rests on the fitted dose curve; in most records, active means well fitted cell-killing curve with a large enough effect in the repeat runs; inconclusive means weak or mixed curves, or effect the other way; inactive means flat fitted curve, though single readings scatter.

assay: qHTS assay to identify small molecule agonists of the androgen receptor (AR) signaling pathway in the presence of an antagonist - cell viability counter screen (AID 1259379); settings: MDA-kb2 viability, CellTiter-Fluor, 16 h; series mostly up to 92.4 µM; further: nearly all actives have a fitted effect of over 25% in size
Text: National Center for Advancing Translational Sciences [NCATS]
NIH Chemical Genomics Center [NCGC]
U.S. Environmental Protection Agency [EPA]
National Institutes of Environmental Health Sciences [NIEHS]
National Toxicology Program [NTP]
U.S. Food and Drug Administration [FDA]
Androgen receptor (AR) is an important member of nuclear receptor family. Its signaling plays a critical role in AR-dependent prostate cancer and other androgen related diseases. Considerable attention has been given in the past decades to develop methods to study and screen for the environmental chemicals that have the potential to interfere with metabolic homeostasis, reproduction, developmental and behavioral functions. Therefore AR binding assay for screening against androgen agonists and antagonists can be used to identify potential endocrine disruptors.
MDA-kb2 cells (from ATCC, deposited by Wilson et al.) are human breast carcinoma cells that were stably transfected with a luciferase reporter gene under control of the MMTV promoter that contains response elements for both androgen receptor (AR) and glucocorticoid receptor (GR). This particular screening for measuring luciferase reporter gene activity using MDA-kb2 cells against Tox21 10K library compounds is a confirmation study on agonist mode screening in the presence of AR-antagonist compound (Nilutamide) at 3.0uM final concentration. The cytotoxicity of the compounds was tested in parallel by measuring the cell viability using CellTiter-Fluor assay system (Promega, Madison, WI) in the same wells.
Tox21 Assay Protocol Summary:
MDA-kb2 cells (cells cultured without CO2) were dispensed at 3,000 cells/well in 4uL of culture medium into white wall/solid-bottom 1536-well plates (Corning Life Sciences, Corning, NY) using a Multidrop Combi (Thermo Fisher Scientific Inc., Waltham, MA) dispenser. The assay plates were incubated at 37C and 0% CO2 for 5hr. One uL of 3.0uM (final concentration) Nilutamide or assay buffer was added using two separate tips of Flying Reagent Dispenser (FRD, Aurora Discovery, San Diego, CA). Then 23nL of compounds dissolved in DMSO at 15 concentrations and positive controls were transferred to the assay plates using a Pintool station (Wako, San Diego, CA). The assay plates were incubated at 37C and 0% CO2 for 16 hr. After 15hr incubation at 37C, 1uL/well CellTiter-Fluor reagent (Promega Corporation) was added to each well of the assay plates using FRD. After 1hr incubation at 37C and 0% CO2, the fluorescence signal was measured using a ViewLux plate reader (PerkinElmer, Shelton, CT).

SMILES | Potency | activity change, negative = cytotoxicity
Nc1cc(=O)[nH]c(N)n1 | inactive | 
CC(=O)Nc1c(I)cc(I)c(C(=O)O)c1I | inactive | 
CC[N+](C)(C)c1cccc(O)c1 | inactive | 
CN1CCCC1 | inactive | 
O=S(O)CO | inactive | 
CCCCCOC(=O)CCCCC | inactive | 
CO/N=C(/C(=O)N[C@@H]1C(=O)N2C(C(=O)OCOC(=O)C(C)(C)C)=C(C)CS[C@H]12)c1csc(N)n1 | inactive | 
O=C(O)c1ccccc1OP(=O)(O)O | inactive | 
O=c1n(CCO)c(=O)n(CCO)c(=O)n1CCO | inactive | 
CC(C)CCCC(C)N (stereo not given) | inactive | 
CC(C)(O)C#CC(C)(C)O | inactive | 
COc1cc(C(=O)N2CCCCCCC2)cc(OC)c1OC | inactive | 
NCCc1cnc[nH]1 | inactive | 
Cc1c(O)cccc1O | inactive | 
CC(C)OC(=O)c1ccccc1 | inactive | 
C[C@@H]1CCN(C(=O)[C@H](CCCN=C(N)N)NS(=O)(=O)c2cccc3c2NC[C@H](C)C3)[C@@H](C(=O)O)C1 | inactive | 
CC(=O)OC/C=C(\C)CC/C=C(\C)CCC=C(C)C | inactive | 
COC(C)(C)CCCC(C)CC=O (stereo not given) | inactive | 
CN1CC(=O)NC1=N | inactive | 
CC(C[N+](C)(C)C)OC(N)=O (stereo not given) | inactive | 

SMILES | Potency | activity change, negative = cytotoxicity
CCCN1CCCC[C@H]1C(=O)Nc1c(C)cccc1C | inactive | 
CC(C)(c1ccc(O)cc1)c1ccc(O)cc1 | inactive | 
CCCCCCCCCCCCCCCCC | inactive | 
C=CCS(=O)(=O)O | inactive | 
CCCCC/C=C\CCC=O | inactive | 
Cc1ccc(Cl)cc1Cl | inactive | 
N=C(N)c1ccccc1 | inactive | 
O=C(O)CN(CCOCCOCCN(CC(=O)O)CC(=O)O)CC(=O)O |  | 4.76% [at 0.35 µM]
CCOC(=O)CC(C)=O | inactive | 
COc1ccc2c(c1)c(CC(=O)OCC(=O)O)c(C)n2C(=O)c1ccc(Cl)cc1 | inactive | 
CCOC(=O)c1ccc(C)cc1 | inactive | 
OC1CCCCC1c1ccccc1 (stereo not given) | inactive | 
COCCCOCCCOC | inactive | 
Cc1[nH]c(=O)c(C#N)cc1-c1ccc2nccn2c1 | inactive | 
C=CCCCCCCCCC=O | inactive | 
N=C(N)c1ccc(OCCCOc2ccc(C(=N)N)cc2)cc1 | inactive | 
O=C(O)Cc1ccc(CCNS(=O)(=O)c2ccc(Cl)cc2)cc1 | inactive | 
CN(C)CCCNCCCN(C)C | inactive | 
N=c1nc(N2CCCCC2)cc(N)n1O | inactive | 
CCSC(=O)N(CC(C)C)CC(C)C | inactive | 
